High-throughput results as filed in PubChem.
The entries come from a sample that favours hits as a whole.
Methyltransferases – Primary Screen for Target Class Profiling of Small Molecule Inhibitors of Methyltransferases. 25,000 compounds, 3.9% hits. calls only at 40 µM. AID 1745853, 2022. purified enzyme, MTase-Glo SAH luminescence; active compounds read low; call rule not given here
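Each enzyme was assayed with SAM and its substrate. SAH formation detected by MTase-Glo luminescence; single-point 40 uM screen[…].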
Of the large screens only hits and unclear results are named; the others gave an inactive call.

CNCCC(c1cccs1)c1ccc(O)c2ccccc12 (configuration not stated)	Methyltransferases active
CCOCCCN1C(=O)c2ccc(-c3ccco3)n2CC1(C)C(=O)NC1CCCCCC1 (configuration not stated)	none
Nc1ncnc2c1ncn2C1CCCC1	none
COc1ccc(-c2nc(-c3cc(C(F)(F)F)cc(C(F)(F)F)c3)n(Cc3ccc(C(N)=O)cc3)c2-c2ccc(OC)cc2)cc1	Methyltransferases active
Cc1c(CN2CCN(S(C)(=O)=O)CC2)sc2c(N3CCOCC3)nc(-c3cnc(N)nc3)nc12	Methyltransferases active
COCc1c(O)c(C(=O)O)c(C)c2c1OC(=O)c1c(C)cc(O)c(CO)c1O2	Methyltransferases active
Cc1ccc(NC(=O)Cn2nc3n(CCC(C)C)c(=O)c4ccccc4n3c2=O)c(C)c1	none
Cc1ccc(Cl)cc1N1C(=O)c2cc(-c3cccs3)nn2CC1(C)C(=O)NC1CCCCC1 (configuration not stated)	none
CCCn1c(=O)c2ccc(C(=O)NCC(C)C)cc2n2c(=O)n(CC(=O)Nc3ccc(C)c(F)c3)nc12	none
COc1ccccc1NS(=O)(=O)c1cc2c(cc1Cl)n(C)c(=O)n2C	none
CC(C)CCNC(=O)C1(C)Cn2c(cc3ccccc32)C(=O)N1CCc1cccs1 (configuration not stated)	none
COc1ccc(N2CCN(CCNS(=O)(=O)c3ccc4[nH]c(=O)[nH]c4c3)CC2)cc1	none
O=C(NC1CCCC1)N1CCCC(C(=O)N2CCC(c3nc4ncccc4[nH]3)C2)C1 (configuration not stated)	none
COc1ccccc1NC(=O)Cn1nc2n(CCC(C)C)c(=O)c3ccccc3n2c1=O	none
CCOC(=O)c1cc2n(n1)CC(C)(C(=O)NC1CCCCCC1)N(Cc1ccccc1C)C2=O (configuration not stated)	none
COC(=O)c1ccc([C@@H]2Nc3c(Cl)cccc3[C@@H]3C=CC[C@@H]32)cc1	none
CCCn1c(=O)c2cc(F)ccc2n2c(SCC(=O)Nc3ccc(OC)c(OC)c3)nnc12	none
CCCCN1C(=O)c2cc(C(=O)Nc3cc(Cl)c(OC)cc3OC)nn2CC1(C)C(=O)NC1CCCC1 (configuration not stated)	none
C=CCNC(=O)c1cc2n(n1)CC(C)(C(=O)NCc1ccc(F)cc1)N(C)C2=O (configuration not stated)	none
Cc1cccc(-c2n[nH]n3c2nc(=O)c2ccc(C(=O)NCc4ccc5c(c4)OCO5)cc23)c1	none
CCc1cccc(NS(=O)(=O)c2cc3c(cc2C)n(C)c(=O)n3C)c1	none
COc1ccc(CCNC(=O)c2cc3n(n2)CC(C)(C(=O)NCc2ccccc2)N(C)C3=O)c(OC)c1 (configuration not stated)	none
COc1ccc(OC)c(CCNC(=O)CCc2nnc3n(Cc4ccc(F)cc4)c(=O)c4ccccc4n23)c1	none
O=C(CCc1nnc2n(CCc3ccccc3)c(=O)c3ccccc3n12)N1CCC(N2CCCCC2)CC1	Methyltransferases active
COc1cc(C(O)CO)ccc1O (configuration not stated)	none
OC1COC(OCC2OC(OCCc3ccccc3)C(O)C(O)C2O)C(O)C1O (configuration not stated)	Methyltransferases active
C[C@@H]1O[C@@H](OC[C@H]2O[C@@H](OCCc3ccccc3)[C@H](O)[C@@H](O)[C@@H]2O)[C@H](O)[C@H](O)[C@H]1O	none
COC(=O)c1cc2n(n1)CC(C)(C(=O)NC1CCCCC1)N(Cc1ccccc1Cl)C2=O (configuration not stated)	none
Cc1cccc(NC(=O)N2CCn3cccc3C2Cc2ccccc2)c1 (configuration not stated)	none
CN(C)CCN1C(=O)c2cc3occc3n2CC1(C)C(=O)NC1CCCCCCC1 (configuration not stated)	none
Cc1ccccc1NC(=O)Cn1nc2n(C(C)C)c(=O)c3ccc(C(=O)NC4CCCC4)cc3n2c1=O	none
COc1cc(CC(=O)O)ccc1O	none
COc1cc(C(=O)OC[C@H]2O[C@@H](Oc3ccccc3/C=C/C(=O)O)[C@H](O)[C@@H](O)[C@@H]2O)cc(OC)c1OC	Methyltransferases active
Cc1ccc(N2C(=O)c3cc4occc4n3CC2(C)C(=O)NC2CCCC(C)C2C)cc1C (configuration not stated)	none
OC[C@H]1O[C@@H](Oc2ccccc2)[C@H](O)[C@@H](O)[C@@H]1O	none
COc1ccc(C2CC(=O)c3cc(-c4nc(-c5cccc([N+](=O)[O-])c5)cs4)c(=O)n(-c4ccccc4N)c3C2)cc1 (configuration not stated)	Methyltransferases active
COC(=O)c1cc2n(n1)CC(C)(C(=O)NC1CCCCCC1)N(Cc1cccc(OC)c1)C2=O (configuration not stated)	none
COc1ccc(OC)c2c1cc1n2CC(C)(C(=O)NC2CCCC2)N(Cc2ccco2)C1=O (configuration not stated)	none
CN(C)c1ccc(NC(=O)NS(=O)(=O)c2ccc(Cl)cc2)cc1	Methyltransferases active
CCCC1c2ccc(C)n2CCN1C(=O)Nc1cc(Cl)ccc1C(=O)OC (configuration not stated)	none
CC(C)CNC(=O)c1ccc2c(=O)n(C(C)C)c3nn(Cc4ccccc4Cl)c(=O)n3c2c1	none
